Source: PubChem (National Center for Advancing Translational Sciences (NCATS))
Rab9 prom act: qHTS Assay for Rab9 Promoter Activators; Huh7 Rab9 promoter-luciferase reporter, luminescence, 24 h; Potency, µM (series often up to 9.22 µM), for the others: at the top dose activation, negative = inhibition, hits mostly activators; 320,000 tested, 2.8% active; also: % of control where 0% means no effect; nearly all actives have a fitted effect of over 60% in size
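Using Huh7 cells stably transfected with Rab9 promoter–luciferase, compounds were incubated 24 h at 37 °C, 5% CO2; luciferase luminescence was read 10 min after reagent addition.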
ELG1 genotox: qHTS screen for small molecules that induce genotoxicity in human embryonic kidney (HEK293T) cells expressing luciferase-tagged ELG1; HEK293T ELG1-luciferase reporter, luminescence, 16 h; 330,000 tested, 1.3% active; AID 504466, 2011; Potency, µM (titrated, usually from 46 µM), inactives show at the top dose activity change, positive = activation, usual class: activators; also: % of control where 0% means no effect; nearly all actives have a fitted effect of over 60% in size
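HEK293T cells expressing luciferase-tagged ELG1 were exposed to compound or DMSO vehicle for 16 hr at 37 °C and 5% CO2. Luciferase activity was then measured with ONE-Glo after 30 min at room temperature.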
SMN2 splice up: qHTS Assay for Enhancers of SMN2 Splice Variant Expression; Potency, µM (top dose mostly 46.1 µM), for inactives: at the highest dose activity change, positive = activation, actives largely listed as activators; HEK293 SMN2-luciferase splicing reporter, luminescence, 30-36 h; 210,000 tested, 2.8% active; also: % of control where 0% means no effect; nearly all actives have a fitted effect of over 55% in size
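qHTS luciferase splicing reporter: luminescence rises when SMN2 exon 7 is included in transfected HEK293 cells. Compound exposure lasted 30-36 h at 37C, with 4.5 mM final sodium butyrate as control, followed by a ONE-Glo read.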
FLuc counter: qHTS profiling assay for firefly luciferase inhibitor/activator using purifed enzyme and Km concentrations of substrates (counterscreen for miR-21 project); purified FLuc, Km substrates, luminescence inhibition; Potency, µM (doses to about 57.5 µM), inactives show top-dose activity change, negative = inhibition, most hits filed as inhibitors; 360,000 tested, 6.9% active; AID 588342, 2011;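 also: plate controls were vehicle for no effect and reference inhibitor for full effect; nearly all actives have a fitted effect of over 55% in size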
Target sequence (P08659 whole entry, looked up): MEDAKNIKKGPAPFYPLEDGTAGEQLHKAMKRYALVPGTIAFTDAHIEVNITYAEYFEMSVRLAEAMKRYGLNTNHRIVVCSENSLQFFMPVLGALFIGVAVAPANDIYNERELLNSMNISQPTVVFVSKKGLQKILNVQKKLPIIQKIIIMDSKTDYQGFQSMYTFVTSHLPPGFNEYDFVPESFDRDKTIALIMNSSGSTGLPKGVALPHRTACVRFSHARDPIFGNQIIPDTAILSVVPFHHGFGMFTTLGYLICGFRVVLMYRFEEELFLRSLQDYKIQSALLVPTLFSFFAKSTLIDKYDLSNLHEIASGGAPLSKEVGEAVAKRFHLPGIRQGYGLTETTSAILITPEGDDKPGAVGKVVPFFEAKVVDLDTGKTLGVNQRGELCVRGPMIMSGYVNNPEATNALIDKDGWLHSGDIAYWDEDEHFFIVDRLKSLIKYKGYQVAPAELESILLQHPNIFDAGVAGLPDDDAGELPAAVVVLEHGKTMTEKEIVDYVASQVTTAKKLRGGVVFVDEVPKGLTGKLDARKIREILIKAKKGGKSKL
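Purified P. pyralis luciferase (10nM final) with 10uM D-luciferin and 10uM ATP (Km levels) in 50mM Tris acetate pH 7.5, 10mM Mg acetate, 0.01% Tween-20, 0.05% BSA; qHTS 6-point titration, ~60 µM downward; luminescence read.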
Luc counter: Counterscreen for Luciferase (Kinase-Glo TM) Inhibition | Luciferin 4-monooxygenase (Photuris pensylvanica), Q27757 | Kinase-Glo luciferase, ATP luminescence, 8 min | Potency, µM (titrated, usually from 38.3 µM), inactives show at the highest dose activity change, negative = inhibition, usual class: inhibitors | 200,000 tested, 0.28% active; also: % is scaled to controls: 0 for no effect and ±100 for the full control effect; nearly all actives have a fitted effect of over 60% in size
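Light output from Kinase-Glo luciferase with luciferin and 10 uM ATP in 50 mM imidazole pH 7.2, KCl, MgCl2, Tween 20, BSA; compound pin-delivered, 8-min ambient incubation, then luminescence read.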
NPC1 prom act: qHTS Assay for NPC1 Promoter Activators; Huh7 NPC1 promoter luciferase reporter, 24 h; Potency, µM (top dose mostly 9.22 µM), for inactives: top-dose activation, hits mostly activators; 320,000 tested, 2.4% active; AID 485313, 2010; also: % of control where 0% means no effect; nearly all actives have a fitted effect of over 60% in size
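NPC1 promoter–luciferase Huh7 cells; 24 h compound; luminescence.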
Numbers without * were called inactive; ? = inconclusive; . = not tested or not shown; [ ] = remark or other dose. In the library only some 7.5% were active in any assay of this set; here they are far more common. Calls follow the shape of the dose curve; as a rule, active = well fitted curve in the direction sought with a large enough effect; inconclusive = small, poorly fitted or top-dose-only effect, or another doubt; inactive = no such curve, though single readings can be large; an effect the other way counts as inactive or inconclusive. Potency is read from the fitted curve at half-maximal effect.

SMILES | Rab9 prom act | ELG1 genotox | SMN2 splice up | FLuc counter | Luc counter | NPC1 prom act
COc1ccccc1-n1c(C)cc(/C=C2\C(=N)N3N=C(CC(=O)N4CCOCC4)SC3=NC2=O)c1C | -2% | 7% | . | 24µM* | . | 4%
Cc1ccc(/C=C(\C#N)C(=O)N2CCCC2)c(C)c1 | -6% | ? | 12% | 15µM* | -2% | -14%
COc1cc(OC)c(NC(=O)N2CCc3cc(S(=O)(=O)N4CCC(C)CC4)ccc32)cc1Cl | . | . | -6% | 0% | . | .
CCOC(=O)Cc1csc(NC(=O)COc2ccc(OC)cc2)n1 | -2% | 3% | 2% | 19µM* | 1% | -1%
COc1cccc(NC(=O)C2CCN(S(=O)(=O)c3c(C)noc3/C=C/c3cccs3)CC2)c1 | . | . | -27% | -6% | . | .
Cc1ccc(NC(=O)C(C)C(=O)Nc2ccc(C)cc2)cc1 | 0% | 0% | -14% | 0% | 3% | -3%
Cc1cc(NC(=O)c2ccc3nc(C)sc3c2)no1 | 1.8µM* | 9.2µM* | 4µM* | ? | -2% | 0.89µM*
COc1ccc(NC(=O)CNC(=O)c2ccco2)cc1 | 26% | ? | . | -15% | . | 25%
Nc1c(Br)cc2oc(-c3ccccc3)nc2c1Br | ? | ? | 13µM* | 2.1µM* | -1% | 2%
O=C(O)CSc1nnc(-c2ccc(Cl)cc2Cl)n1Cc1ccccc1 | -5% | 0% | . | 1% | . | 3%
COc1ccc(OC)c(CN2CCN(CC(=O)Nc3ccccc3C(=O)NC3CC3)CC2)c1 | -6% | -7% | . | -2% | . | -1%
CC1(C)Cc2c(sc3nc(-c4ccccc4)n(N)c(=O)c23)CO1 | 14% | 1% | -4% | ? | 0% | 17%
COC(=O)c1ccc(COc2ccc(Cl)cc2)o1 | 20% | 8% | . | ? | . | 16%
COC(=O)C1=C(O)/C(=C/c2cccc(OC)c2O)N=C1C | ? | 13% | . | 15µM* | . | -4%
CCOc1ccc(C(=O)NCC(=O)OCC(=O)Nc2ccccc2OC)cc1 | -3% | 2% | -2% | 24µM* | -3% | 0%
COc1cccc(C(c2sc3nc(-c4ccco4)nn3c2O)N2CCN(C)CC2)c1 (stereo not drawn) | . | . | . | 5% | . | .
CCOc1ccc(-c2nnc(-c3ccccc3)o2)cc1 | 0.71µM* | ? | 0.56µM* | 1.1µM* | -16% | 1.6µM*
COCCNC(=O)COc1ccccc1Cl | 0% | 5% | -12% | 6% | 1% | -4%
CCCCN(C(=O)c1cccc2c(=O)c(C)c(-c3ccccc3)oc12)c1ccccc1 | -8% | 1% | -61% | -1% | 0% | -3%
Cc1ccn2c(C(=O)CSc3ccc(Cl)cc3)c(C)nc2c1 | -3% | -6% | -31% | -2% | 1% | -2%
CCOC(=O)Nc1sc2c(c1C#N)CCCC2 | 4µM* | 15µM* | 30% | 15µM* | -3% | ?
COCCn1c(C)cc(C(=O)CSc2nc3ccccc3o2)c1C | 0.35µM* | ? | 7.9µM* | 1.3µM* | -3% | 0.63µM*
CCOc1ccc(C(=O)Nc2cc(C)on2)cc1 | 1.4µM* | ? | 8.9µM* | 3.4µM* | -23% | 1.1µM*
O=C(Nc1ncccc1Cl)C1COc2ccccc2O1 (stereo not drawn) | 9% | ? | -15% | 17µM* | -5% | -2%
c1ccc(Oc2cc(-c3ccccc3)ncn2)cc1 | ? | ? | ? | 15µM* | -4% | ?
CC(C)(C(O)c1ccc([N+](=O)[O-])cc1)[N+](=O)[O-] (stereo not drawn) | . | . | -3% | . | -4% | .
